According to PubChem BioAssay (NCATS):
Records with an inconclusive call do not appear. Calls of active or inactive are those of the source. The call rests on the fitted dose curve; in most records, active means well fitted curve in the direction sought with a large enough effect; inconclusive means small, poorly fitted or top-dose-only effect, or another doubt; inactive means no such curve, though single readings can be large; an effect the other way counts as inactive or inconclusive.

Key:
[1] = qHTS of pediatric cancer cell lines to identify multiple opportunities for drug repurposing: Primary screen for Rh18 cells (AID 1347102); further: nearly all actives have a fitted effect of over 65% in size
How it was run: (§1)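 Cells (500-1,000/well) rested 5 h, then received compounds for 48 h; metabolically active cells were measured by CellTiter-Glo luminescence. Final concentrations spanned up to 46 µM (MIPE, 11-point) or 0.59 nM-46 µM (NPC, 8-point) in primary screens, 11-point in follow-ups.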

[2] = qHTS of pediatric cancer cell lines to identify multiple opportunities for drug repurposing: Primary screen for OHS-50 cells (AID 1347103); further: nearly all actives have a fitted effect of over 40% in size
How it was run: as §1

[3] = qHTS of pediatric cancer cell lines to identify multiple opportunities for drug repurposing: Primary screen for RD cells (AID 1347104); further: nearly all actives have a fitted effect of over 55% in size
How it was run: (§2)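 Luminescence from CellTiter-Glo served as readout of metabolically active cells after 48 h compound exposure. Titrations: MIPE 11-point, from 0.78 nM; NPC 8-point, from 0.59 nM (final). Concentration-response curves came straight from the primary screen.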

[4] = qHTS of pediatric cancer cell lines to identify multiple opportunities for drug repurposing: Primary screen for MG 63 (6-TG R) cells (AID 1347105); further: nearly all actives have a fitted effect of over 50% in size
How it was run: as §2

[5] = qHTS of pediatric cancer cell lines to identify multiple opportunities for drug repurposing: Primary screen for control Hh wild type fibroblast cells (AID 1347106);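 further: series mostly up to about 46 µM; a drop in luminescence marks cytotoxicity and a rise apparent proliferation; nearly all actives have a fitted effect of over 55% in size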
How it was run: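 Viability after 48 h compound treatment at 37C, 500-1,000 cells/well, read as ATP luminescence with CellTiter-Glo. Primary screens used 11-point (MIPE, 0.78 nM-46 µM) or 8-point (NPC, 0.59 nM-46 µM) final concentrations; follow-up screens used 11-point dilutions.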

[6] = qHTS of pediatric cancer cell lines to identify multiple opportunities for drug repurposing: Primary screen for Rh30 cells (AID 1347107); further: series mostly up to about 46 µM; nearly all actives have a fitted effect of over 75% in size
How it was run: as §1

[7] = qHTS of pediatric cancer cell lines to identify multiple opportunities for drug repurposing: Primary screen for Rh41 cells (AID 1347108);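 further: series mostly up to about 46 µM; luminescence drop marks cytotoxic hits; nearly all actives have a fitted effect of over 70% in size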
How it was run: as §2

Measured: outcome

Cc1cc(O)cc(C)c1Cl
inactive: [1] | [2] | [3] | [4] | [5]

COC(=O)c1ccccc1C(=O)c1ccc(OCCN2CCCCC2)cc1
inactive: [1] | [2] | [3] | [4] | [5] | [6]

CCOC(N)=O
inactive: [1] | [2] | [3] | [4] | [5] | [6] | [7]

COc1ccc(NS(=O)(=O)c2ccc(N)cc2)nn1
inactive: [1] | [2] | [3] | [4] | [5]

CCCCC1(COC(=O)CCC(=O)O)C(=O)N(c2ccccc2)N(c2ccccc2)C1=O
inactive: [1] | [2] | [3] | [4] | [5] | [6] | [7]

CC(C)=CCC[C@@](C)(O)[C@H]1CC=C(C)CC1
inactive: [1] | [2] | [3] | [4] | [5] | [6] | [7]

Cc1cc(=O)[nH]c(=S)[nH]1
inactive: [1] | [2] | [3] | [4] | [5] | [6] | [7]

O=C(O)c1ccc(OCCCOc2ccc(C(=O)O)cc2)cc1
inactive: [1] | [2] | [3] | [4] | [5] | [6] | [7]

CCc1nnc(NS(=O)(=O)c2ccc(N)cc2)s1
inactive: [1] | [2] | [3] | [4] | [5] | [6] | [7]

O=C(NCN1CCOCC1)c1cnccn1
inactive: [1] | [2] | [3] | [4] | [5] | [6]

C/C(=C(\CCO)SS/C(CCO)=C(\C)N(C=O)Cc1cnc(C)nc1N)N(C=O)Cc1cnc(C)nc1N
inactive: [1] | [2] | [3] | [4] | [5] | [6] | [7]

COc1ccc(-c2cc(=O)c3c(O)cc(O[C@@H]4O[C@H](CO[C@@H]5O[C@@H](C)[C@H](O)[C@@H](O)[C@H]5O)[C@@H](O)[C@H](O)[C@H]4O)cc3o2)cc1O
inactive: [1] | [2] | [3] | [4]

C[C@@H](c1ncncc1F)C(O)(Cn1cncn1)c1ccc(F)cc1F (stereo not given in full)
inactive: [1] | [2] | [3] | [4] | [5] | [6] | [7]

O=S1(=O)OC(c2ccc(O)cc2)(c2ccc(O)cc2)c2ccccc21
inactive: [1] | [2] | [3] | [4] | [5] | [6] | [7]

O=C(O)CCCCC1CCSS1 (stereo not given)
inactive: [1] | [2] | [3] | [4] | [5] | [6]

CCCCCCCC(=O)OCC(O)CO (stereo not given)
inactive: [1] | [2] | [3] | [4] | [5] | [6]

CCCCCC(C)N (stereo not given)
inactive: [1] | [2] | [3] | [4] | [5] | [6] | [7]

CC(CSC(=O)c1ccccc1)C(=O)N1C[C@@H](Sc2ccccc2)C[C@H]1C(=O)O (stereo not given in full)
inactive: [1] | [2] | [3] | [4] | [5] | [6]

CC(C)(C)C(=O)OCOC(=O)[C@@H]1N2C(=O)[C@@H](NC(=O)[C@H](N)c3ccccc3)[C@H]2SC1(C)C
inactive: [1] | [2] | [3] | [4] | [5] | [6] | [7]

Cc1ccc(C(C)C)c(O)c1
inactive: [1] | [2] | [3] | [4] | [5] | [6] | [7]

Cc1cccc(C)c1NC(=O)CC12CCCN1CCC2
inactive: [1] | [2] | [3] | [4] | [5] | [6] | [7]

O=C(O)/C=C/c1ccc(Cn2ccnc2)cc1
inactive: [1] | [2] | [3] | [4] | [5] | [6]

CCCOC(=O)c1ccc(N)cc1
inactive: [1] | [2] | [3] | [4] | [5] | [6]

NC(=O)NC1NC(=O)NC1=O (stereo not given)
inactive: [1] | [2] | [3] | [4] | [5] | [6]

CCOc1ccc(C(=O)OCCN(CC)CC)cc1
inactive: [1] | [2] | [3] | [4] | [5] | [6] | [7]

Cc1c(NC(C)C)c(=O)n(-c2ccccc2)n1C
inactive: [1] | [2] | [3] | [4] | [5] | [6]

CCCNC(C)(C)COC(=O)c1ccccc1
inactive: [1] | [2] | [3] | [4] | [5] | [6]

Cc1c(I)c(=O)n(-c2ccccc2)n1C
inactive: [1] | [2] | [3] | [4] | [5]

O=C(O)c1ccccc1C(=O)Nc1ccc(S(=O)(=O)Nc2nccs2)cc1
inactive: [1] | [2] | [3] | [4] | [5]

NS(=O)(=O)c1cc(-c2nn[nH]n2)c(NCc2cccs2)cc1Cl
inactive: [1] | [2] | [3] | [4] | [5] | [6] | [7]

Cc1cc(-n2nc3ccc(Cl)cc3n2)c(O)c(C(C)(C)C)c1
inactive: [1] | [2] | [3] | [4] | [5]

Cc1[nH]c(C)c(Cl)c(=O)c1Cl
inactive: [1] | [2] | [3] | [4] | [5] | [6]

O=C1c2ccccc2S(=O)(=O)N1CCCCN1CCN(c2ncccn2)CC1
inactive: [1] | [2] | [3] | [4] | [5] | [6] | [7]

CN1CCN(C(=O)C2CCCCC2)CC1
inactive: [1] | [2] | [3] | [4] | [5] | [6] | [7]

CC(=O)N[C@@H](Cc1ccc(O)cc1)C(=O)O
inactive: [1] | [2] | [3] | [4] | [5] | [6] | [7]

CCCC(O)C(CC)CO (stereo not given)
inactive: [1] | [2] | [3] | [4] | [5] | [6] | [7]

CC1CCc2cc(F)cc3c(=O)c(C(=O)O)cn1c23 (stereo not given)
inactive: [1] | [2] | [3] | [4] | [5]

O=c1[nH]c2cc(C(F)(F)F)c(N3CCOCC3)cc2n(CP(=O)(O)O)c1=O
inactive: [1] | [2] | [3] | [4] | [5] | [6]

CCOc1cc(NC(C)=O)ccc1C(=O)OC
inactive: [1] | [2] | [3] | [4] | [5] | [6] | [7]

O=C(O)Cc1ccc(CCNS(=O)(=O)c2ccc(Cl)cc2)cc1
inactive: [1] | [2] | [3] | [4] | [5] | [6] | [7]

CC(=O)N[C@@H](CC(C)C)C(=O)O
inactive: [1] | [2] | [3] | [4] | [5] | [6] | [7]

O=C1c2ccccc2C(=O)C1c1ccc(Br)cc1
inactive: [1] | [2] | [3] | [4] | [5] | [6] | [7]

c1ccc2[nH]ccc2c1
inactive: [1] | [2] | [3] | [4] | [5] | [6] | [7]

CC[C@H](C)[C@H](N)C(=O)O
inactive: [1] | [2] | [3] | [4] | [5] | [6] | [7]

NS(=O)(=O)c1cc(C2(O)NC(=O)c3ccccc32)ccc1Cl (stereo not given)
inactive: [1] | [2] | [3] | [4] | [5] | [6] | [7]

CCc1cccc(CC)c1NC(=O)CN(CC(=O)O)CC(=O)O
inactive: [1] | [2] | [3] | [4] | [5] | [6] | [7]

Nc1ccc(S(=O)(=O)c2ccc(N)cc2)cc1
inactive: [1] | [2] | [3] | [4] | [5] | [6] | [7]

O=C(O)c1ccccc1OP(=O)(O)O
inactive: [1] | [2] | [3] | [4] | [5] | [6] | [7]

CC(C)NC[C@@H](O)COc1ccc(CC(N)=O)cc1
inactive: [1] | [2] | [3] | [4] | [5] | [6] | [7]

Cc1c(NC(=O)c2cccnc2)c(=O)n(-c2ccccc2)n1C
inactive: [1] | [2] | [3] | [4] | [5] | [6] | [7]

CC(=O)N(CC(O)CN(C(C)=O)c1c(I)c(C(=O)NCC(O)CO)c(I)c(C(=O)NCC(O)CO)c1I)c1c(I)c(C(=O)NCC(O)CO)c(I)c(C(=O)NCC(O)CO)c1I (stereo not given)
inactive: [1] | [2] | [3] | [4] | [5] | [6] | [7]

CO[C@@]1(NC(=O)C(C(=O)O)c2ccc(O)cc2)C(=O)N2C(C(=O)O)=C(CSc3nnnn3C)CO[C@@H]21 (stereo not given in full)
inactive: [1] | [2] | [3] | [4] | [5] | [6] | [7]

C/C=C1\[C@H]2C=C(C)C[C@]1(N)c1ccc(=O)[nH]c1C2
inactive: [1] | [2] | [3] | [4] | [5] | [6] | [7]

CC[C@]12CCCN3CCc4c(n(c5ccccc45)[C@@](O)(C(=O)OC)C1)[C@@H]32
inactive: [1] | [2] | [3] | [4] | [5] | [6] | [7]

Nc1ncnc(Nc2ccccc2)n1
inactive: [1] | [2] | [3] | [4] | [5] | [6] | [7]

CCOC(=O)c1cccnc1
inactive: [1] | [2] | [3] | [4] | [5] | [6] | [7]

NS(=O)(=O)c1cc2c(cc1C(F)(F)F)NCNS2(=O)=O
inactive: [1] | [2] | [3] | [4] | [5] | [6] | [7]

CC[N+](CC)(CC(=O)Nc1c(C)cccc1C)Cc1ccccc1
inactive: [1] | [2] | [3] | [4] | [5] | [6] | [7]

CN/C(=C\[N+](=O)[O-])NCCSCc1csc(CN(C)C)n1
inactive: [1] | [2] | [3] | [4] | [5] | [6] | [7]

NC(N)=NS(=O)(=O)c1ccc(N)cc1
inactive: [1] | [2] | [3] | [4] | [5] | [6] | [7]

NNc1nnc(NN)c2ccccc12
inactive: [1] | [2] | [3] | [4] | [5] | [6] | [7]
